# Hits are enriched below; roughly 12% of the tested compounds scored in any of these assays.
# Sfp PPTase inh: inhibitors of Bacillus subtilis Sfp phosphopantetheinyl transferase; AID 1490; Q9F4F7; Potency, µM, for inactives: largest response in the series, negative = inhibition, hits mostly inhibitors; hit rate 3.5% among 310,000; Biochemical Sfp PPTase activity, qHTS;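 further: the enzyme is Sfp with the accession as filed and its product quenches rhodamine fluorescence; potency means the concentration at half of the fitted maximal effect; 0% = enzyme reaction without inhibitor and -100% = no enzyme wells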
#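 Compounds were incubated with enzyme (final 15 nM) for 15 min at room temperature before substrate addition started the reaction. Fluorescence at 525 nm excitation, 598 nm emission was recorded immediately and after 30 minutes.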
# JMJD2A Tudor: blocks the human JMJD2A Tudor domain; O75164; AlphaScreen JMJD2A-Tudor / H3K4me3 peptide binding; Potency, µM (series often up to 114 µM), for the others: at the highest dose activity change, negative = inhibition, hits mostly inhibitors; hit rate 4.4% among 390,000; further: potency means the concentration at half of the fitted maximal effect; on the % scale 0 is the no-effect control and ±100 the full control effect; nearly all actives have a fitted effect of over 50% in size
# BAZ2B inh: blocks human BAZ2B; AlphaScreen BAZ2B-H3K14Ac peptide displacement; Potency, µM (series often up to 114 µM), for inactives: at the highest dose activity change, negative = inhibition, most hits filed as inhibitors; hit rate 4.4% among 360,000; further: potency means the concentration at half of the fitted maximal effect; on the % scale 0 is the no-effect control and ±100 the full control effect; nearly all actives have a fitted effect of over 60% in size
# Target sequence (Q9UIF8 whole entry, looked up): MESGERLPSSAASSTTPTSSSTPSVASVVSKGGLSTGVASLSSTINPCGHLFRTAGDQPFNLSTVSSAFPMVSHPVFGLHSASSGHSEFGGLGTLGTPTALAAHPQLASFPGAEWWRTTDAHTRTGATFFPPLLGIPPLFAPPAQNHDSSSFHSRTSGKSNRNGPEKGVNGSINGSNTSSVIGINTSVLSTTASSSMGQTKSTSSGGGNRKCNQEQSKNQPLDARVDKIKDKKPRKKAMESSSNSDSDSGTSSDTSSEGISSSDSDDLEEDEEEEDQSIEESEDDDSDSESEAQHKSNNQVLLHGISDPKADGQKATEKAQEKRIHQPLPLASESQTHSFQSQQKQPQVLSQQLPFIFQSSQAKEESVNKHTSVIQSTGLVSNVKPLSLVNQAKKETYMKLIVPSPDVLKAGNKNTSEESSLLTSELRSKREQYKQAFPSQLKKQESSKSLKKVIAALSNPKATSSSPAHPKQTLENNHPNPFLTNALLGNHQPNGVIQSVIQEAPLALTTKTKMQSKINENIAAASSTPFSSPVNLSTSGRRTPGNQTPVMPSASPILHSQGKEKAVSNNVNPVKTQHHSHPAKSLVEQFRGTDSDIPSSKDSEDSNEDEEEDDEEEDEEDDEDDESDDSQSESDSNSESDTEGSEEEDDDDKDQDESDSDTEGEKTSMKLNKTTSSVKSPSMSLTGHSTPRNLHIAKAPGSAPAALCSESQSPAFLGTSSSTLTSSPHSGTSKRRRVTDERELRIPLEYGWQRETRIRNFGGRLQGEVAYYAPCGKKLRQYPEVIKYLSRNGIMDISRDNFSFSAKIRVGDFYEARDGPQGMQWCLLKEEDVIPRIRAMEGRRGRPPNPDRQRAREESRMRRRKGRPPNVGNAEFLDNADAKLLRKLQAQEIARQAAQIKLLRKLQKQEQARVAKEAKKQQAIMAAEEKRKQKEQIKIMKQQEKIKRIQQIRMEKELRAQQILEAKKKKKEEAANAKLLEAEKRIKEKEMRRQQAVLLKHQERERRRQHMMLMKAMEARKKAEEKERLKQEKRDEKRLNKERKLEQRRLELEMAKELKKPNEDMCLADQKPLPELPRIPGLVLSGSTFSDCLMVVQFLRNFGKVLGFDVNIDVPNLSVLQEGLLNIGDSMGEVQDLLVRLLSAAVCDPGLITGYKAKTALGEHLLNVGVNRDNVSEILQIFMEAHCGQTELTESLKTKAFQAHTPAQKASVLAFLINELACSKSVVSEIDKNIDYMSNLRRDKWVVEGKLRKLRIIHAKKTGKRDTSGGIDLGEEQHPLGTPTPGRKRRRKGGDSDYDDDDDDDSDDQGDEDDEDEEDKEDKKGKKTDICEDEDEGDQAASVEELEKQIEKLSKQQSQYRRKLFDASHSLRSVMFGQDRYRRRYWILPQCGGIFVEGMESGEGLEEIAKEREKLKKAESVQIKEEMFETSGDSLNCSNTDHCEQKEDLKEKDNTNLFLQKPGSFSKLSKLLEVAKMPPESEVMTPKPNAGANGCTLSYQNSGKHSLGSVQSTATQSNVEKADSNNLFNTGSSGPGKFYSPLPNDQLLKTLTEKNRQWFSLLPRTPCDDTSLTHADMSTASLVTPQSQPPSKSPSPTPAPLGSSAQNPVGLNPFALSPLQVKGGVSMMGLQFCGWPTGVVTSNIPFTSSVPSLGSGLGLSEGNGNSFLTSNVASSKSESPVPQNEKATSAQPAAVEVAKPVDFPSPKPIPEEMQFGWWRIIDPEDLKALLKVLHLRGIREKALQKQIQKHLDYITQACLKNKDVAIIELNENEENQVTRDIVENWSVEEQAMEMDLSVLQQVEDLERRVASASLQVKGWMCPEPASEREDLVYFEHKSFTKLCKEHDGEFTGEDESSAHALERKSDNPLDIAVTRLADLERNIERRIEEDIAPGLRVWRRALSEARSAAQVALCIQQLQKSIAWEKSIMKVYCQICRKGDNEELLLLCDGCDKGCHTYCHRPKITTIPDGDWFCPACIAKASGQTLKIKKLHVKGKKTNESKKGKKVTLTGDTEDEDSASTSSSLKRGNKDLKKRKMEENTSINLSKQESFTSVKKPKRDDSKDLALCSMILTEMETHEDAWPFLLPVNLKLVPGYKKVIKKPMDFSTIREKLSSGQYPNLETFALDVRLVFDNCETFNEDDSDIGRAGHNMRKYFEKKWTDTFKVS
#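 AlphaScreen displacement of biotin-H3(5-23)K14Ac peptide (50 nM final) from BAZ2B (50 nM final) in PBS pH 7.4, 0.01% Tween-20; complex preformed 30 min RT, then compounds (top 110 uM) 30 min RT, beads 20 min dark.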
# HP1b chromo inh: blocks HP1-beta chromodomain binding to methylated histone tails; AID 540317; hit rate 0.56% among 390,000; Potency, µM (top dose mostly 114 µM), for the others: at the top dose activity change, negative = inhibition, actives largely listed as inhibitors; AlphaScreen HP1-beta / biotin-H3K9me3 peptide binding; P83916; further: potency means the concentration at half of the fitted maximal effect; nearly all actives have a fitted effect of over 70% in size
#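 HP1-beta protein (50 nM final) preincubated 30 min at room temperature with biotinylated H3(1-18)K9me3 peptide (50 nM) in PBS pH 7.4, 0.01% Tween-20, then compound added for 30 min. AlphaScreen streptavidin donor/nickel chelate acceptor beads (10 ug/mL final), 30 min dark, luminescence read.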
# L3MBTL1 block: inhibitors of human L3MBTL1; hit rate 0.66% among 230,000; Q9Y468; Potency, µM (series often up to 57.1 µM), without a hit: at the highest dose activity, negative = inhibition, most hits filed as inhibitors; AID 485360; AlphaScreen L3MBTL1–H3K9me1 peptide binding; further: potency means the concentration at half of the fitted maximal effect; on the % scale 0 is the no-effect control and ±100 the full control effect; nearly all actives have a fitted effect of over 60% in size
#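 Read-out is AlphaScreen signal from streptavidin donor and nickel chelate acceptor beads (10 ug/mL final each) bridging L3MBTL1 (50 nM) and biotinylated K9-monomethylated H3(1-15) peptide (75 nM), after 30 min compound exposure at room temperature.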
# G9a inh: blocks human histone lysine methyltransferase G9a; hit rate 8.8% among 350,000; G9a H3K9 monomethylation, AlphaScreen, 2 h; Potency, µM (top dose mostly 102 µM), for the others: at the highest dose activity, negative = inhibition, actives largely listed as inhibitors; Q96KQ7; further: potency means the concentration at half of the fitted maximal effect; on the % scale 0 is the no-effect control and ±100 the full control effect; nearly all actives have a fitted effect of over 75% in size
#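 Compounds were preincubated with 20 nM G9a for 15 min, after which biotinylated H3K9 peptide (500 nM) and SAM (20 uM) started a 2 h room-temperature reaction. Monomethylated product was quantified by antibody-based AlphaScreen chemiluminescence.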
# Sfp PPTase conf: confirmation of Bacillus subtilis Sfp PPTase inhibitors. Potency, µM (series often up to 114 µM), inactives show at the highest dose activity change, negative = inhibition, hits mostly inhibitors. Sfp PPTase enzymatic assay, qHTS titration. shares compounds with Sfp PPTase inh. hit rate 79% among 380. AID 2701;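 further: potency means the concentration at half of the fitted maximal effect; plate controls were uninhibited Sfp reaction for no effect and no enzyme control for full effect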
# Sfp gel assay: Blocks Sfp PPTase activity, gel read-out; shares compounds with Sfp PPTase inh; purified Sfp, gel-based phosphopantetheinylation read-out; Potency, µM, hits mostly inhibitors; hit rate 20% among 210; AID 2707;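 active means potency below 100 µM; inconclusive means dose-dependent response but potency above 100 µM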;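 further: band intensities scaled against SCH202676 control wells before curve fitting; potency is an IC50 for inhibitors of Sfp transfer activity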
# Active calls of the source: *; i = inactive; u = inconclusive; x = no result given; ! = repeats disagree; [ ] = dose if it differs, or a comment. Unless noted, the call rests on the fitted dose curve; in most records, active means well fitted curve in the direction sought with a large enough effect; inconclusive means small, poorly fitted or top-dose-only effect, or another doubt; inactive means no such curve, though single readings can be large; an effect the other way counts as inactive or inconclusive.
SMILES,Sfp PPTase inh,JMJD2A Tudor,BAZ2B inh,HP1b chromo inh,L3MBTL1 block,G9a inh,others
C=CCSc1nnc(NC(=O)c2ccc(Cl)nc2)s1,12%,-1%,-26%,73%,x,-50%[12.7 µM],
C[C@@]12CC3CC(N)(C1)C[C@@](C)(C3)C2,22%,x,x,x,x,15%[21.5 µM],
O=c1c2ccccc2nc(/C=C/c2ccccc2)n1-c1ccc(O)cc1,11%,-22%,-21%,1%,x,5%,
CSc1nn(-c2ccc(C(=O)OCC(=O)NC(=O)NC(C)C)cc2)c(=S)s1,-6%,u,u,-10%,0%,-19%[59 µM],
CCN1CCN(C(=O)Cc2ccc(C)cc2)CC1,-3%,-6%,-11%,27%,0%,7%,
Cn1cc(C(=O)c2ccccc2)c2ccccc21,15%,-4%,8%,32%,x,-10%,
C[C@]12CC[C@@H]3c4ccc(O)c(O)c4CC[C@H]3[C@@H]1CC[C@@H]2O,3.2µM*,8.9µM*,56µM*,16µM*,x,u,Sfp PPTase conf=6.6µM*;Sfp gel assay=2.1µM*
CCN(CC)CCN1C(=O)CN=C(c2ccccc2F)c2cc(Cl)ccc21,3%,x,x,x,x,18%[59 µM],
CC(=O)Nc1c(I)c(C(=O)O)c(I)c(N(C)C(C)=O)c1I,29%,x,x,x,x,u,
CCCCC/C=C\C/C=C\C/C=C\C/C=C\CCCC(=O)NC(C)C(=O)O (stereo unspecified),2%,x,x,x,x,x,
CCCCCCC(C)(C)c1cc(OC)c2c(c1)OC(C)(C)[C@@H]1CC=C(C)C[C@@H]21,34%,x,x,x,x,15%[59 µM],
C[N+]1([O-])[C@H]2CC[C@H]1CC(OC(=O)[C@@H](CO)c1ccccc1)C2 (stereo partly specified),-6%,x,x,x,x,10%[59 µM],
COC(=O)c1c(NC(=O)C2CC=CCC2C(=O)O)sc2c1CCCCC2 (stereo unspecified),-6%,-32%,u,u,x,x,
CCCN(CCC)CCc1ccc(O)c(O)c1,-24%,x,x,x,x,20µM*!,
C[C@]12CC[C@@H]3c4cc(O)c(O)cc4CC[C@H]3[C@@H]1CC[C@@H]2O,4µM*,13µM*,u,u,x,8.9µM*,Sfp PPTase conf=21µM*;Sfp gel assay=6.2µM*
C/C=C(\C)CN1CCN(c2ccccc2F)CC1,-18%,3.2µM*,u,u,11%,u,
O=C1c2ccccc2-c2cccc3cccc1c23,-12%,56µM*,x,2%,x,-35%[2.33 µM],
CCOC(=O)[C@]1(C#N)[C@@H]2C=CC(C(C)=O)=CN2[C@@H](C(N)=O)[C@@H]1c1ccsc1,40µM*,-16%,-31%,-1%,-15%[11.4 µM],-45%[59 µM],Sfp PPTase conf=u;Sfp gel assay=u
N[C@@H](Cc1cc(Br)c(O)c(Br)c1)C(=O)O,50µM*,x,-7%,x,u,35µM*,
CN(C)c1ccc(P(=S)(N(C)C)N(C)C)cc1,-19%,-23%,0%,-7%,16%,2%[59 µM],
O=C1NC(=O)C(=O)C(=O)N1,14µM*,x,x,x,x,x,
CCCNC(=O)c1cnn2c(C)c(Cc3c(C)cc(C)cc3C)c(C)nc12,x,u,10%,12%,x,-3%[59 µM],
COc1ccccc1CN1CCCC(C(=O)c2ccccc2SC)C1 (stereo unspecified),-1%,-26%,-17%,15%,-24%,x,
CC(C)c1ccc(N=Cc2c(O)n(C3CC3)c(=S)[nH]c2=O)cc1,4%,-4%,-18%,40%,-2%,u,
CCCCC(=O)N/N=C/c1c(O)n(C2CC2)c(=S)[nH]c1=O,13%,-8%,u,38%,5%,6%[59 µM],
SMILES,Sfp PPTase inh,JMJD2A Tudor,BAZ2B inh,HP1b chromo inh,L3MBTL1 block,G9a inh,others
Cc1ccc(/C=C2/C(=O)NC(=O)N(CC3CCCO3)C2=O)s1 (stereo unspecified),u,-9%,-24%,38%,-9%,13µM*,
CCCCC(=O)N/N=C/c1c(O)n(CCCC)c(=S)[nH]c1=O,20%,-26%,71µM*,19%,u,20%,
O=c1[nH]c2ccccc2n1C1CCN(CCCC(c2ccc(F)cc2)c2ccc(F)cc2)CC1,45µM*!,40µM*,u,u,-19%,26%[12.7 µM],Sfp PPTase conf=42µM*;Sfp gel assay=u
N#Cc1ccc(CN2CC[C@@]3(CCCN(C(=O)Oc4ccccc4)C3)C2)cc1,25%,x,x,x,x,0%[12.7 µM],
Cc1ccc2c(=O)n(-c3cccc(Cl)c3)c(=O)[nH]c2c1,x,-8%,0%,41%,x,u,
Nc1cncc(C(=O)O)c1,79µM*!,-2%,0%,21%,16%,-22%,
CCCCCC[C@H]1C(=O)O[C@H](C)[C@H](NC(=O)c2cccc(NC=O)c2O)C(=O)O[C@@H](C)[C@@H]1OC(=O)CC(C)C,10%,x,x,x,x,x,
C/C(CC(c1ccccc1)c1c(O)c2ccccc2oc1=O)=N\NC(N)=S (stereo unspecified),u,1.3µM*,2%,-20%,4%,u,
COC(=O)COc1cc(Cl)c(Cl)cc1Cl,-2%,x,x,x,x,x,
C=C(C)[C@H]1[C@H]2OC(=O)[C@@H]1[C@]1(O)C[C@H]3O[C@]34C(=O)O[C@H]2[C@@]14C,11%,x,x,x,x,20%[21.5 µM],
CN(C)c1ccc(NC(=O)c2sc3nc4c(cc3c2N)N2CCC4CC2)cc1,x,-19%,u,14%,x,5µM*,
c1ccc2c(N3CCNCC3)cccc2c1,-9%,-16%,x,51%,x,17µM*!,
O=P(C(Cl)Cl)(N1CCCCC1)N1CCCCC1,-2%,-1%,5%,x,x,4%,
C[C@@H]1O[C@H](C[N+](C)(C)C)CS1,x,x,x,x,x,2µM*,
CCC(C)n1c(O)c(C=NCCc2ccccc2)c(=O)[nH]c1=S (stereo unspecified),-9%,-27%,-26%,32%,-5%,9%,
C=C(C)[C@H]1CN[C@H](C(=O)O)[C@H]1CC(=O)O,40µM*!,40µM*,x,u,x,9%[12.7 µM],Sfp PPTase conf=12%;Sfp gel assay=i
c1ccc2nc(N3CCNCC3)ccc2c1,-9%,-12%,0%,26%,9%,11µM*!,
C[n+]1c(-c2ccccc2)c2cc(N)ccc2c2ccc(N)cc21,-6%,u,40µM*,-21%,x,u,
CN1CCC(c2c[nH]c3ccc(O)cc23)CC1,21%,-16%,x,38%,x,13µM*!,
CC1=CC(=C2C(=O)NC(=O)NC2=O)C=C(C(F)(F)F)N1Cc1ccccc1,1%,-12%,-13%,33%,39%,x,
CCN1C[C@]2(COC(=O)c3ccccc3N3C(=O)C[C@H](C)C3=O)CC[C@H](OC)[C@@]34[C@@H]5C[C@H]6[C@H](OC)[C@H]5[C@](O)(C[C@@H]6OC)[C@@](O)([C@@H](OC)[C@@H]23)[C@@H]14,-6%,x,x,x,x,x,
CCN1C(=O)NC(=O)/C(=C\c2ccc(N3CCOCC3)cc2OC)C1=O,-6%,x,-24%[57.1 µM],x,-7%,0%,

# Compound activity from PubChem.
